From PubChem BioAssay
The source made the active and inactive calls.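 The calls were made as follows: active = z-score of at least 1.8 in each of two replicates, scored against plate mean and spread of sample wells; inactive = the rest.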

Experiment: galactose survival enhancers in mitochondrial complex I cybrids – cell-based, galactose medium, ATP luminescence, primary screen (AID 1645843);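 also: positive z means more ATP and so rescue of galactose-driven cybrid death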
Details: complex I mutant cybrid cells, 72 h, stronger effect = higher value
In the case of `CN(CC1Cc2ccccc2O1)C(=O)Nc1nc(-c2ccccc2)ns1` (stereo not given), the z-score is reported as 1.98 (inactive).
In the case of `Cc1cccc(-n2cc(CN(C)C(=O)C(=O)c3ccco3)cn2)c1`, the z-score is reported as 0.6 (inactive).
For `CC(C)Oc1ccc(Cl)cc1-c1nnc2ccc(Cl)cn12`, the z-score was 0.31 (inactive).
In the case of `Cc1ccc(-c2ccn(CC(=O)Nc3nn(C)c4ccccc34)n2)s1`, the z-score is reported as 2.7 (active).
With `Cn1ncc(NC(=O)CCc2cn3ccccc3n2)n1` the z-score was 0.67 (inactive).
For `CC(C)Oc1ccc(Cl)cc1-c1nnc2ccccn12`, the z-score was -0.805 (inactive).
For `CCCCc1cn(C2CCN(C3CCCC(C)(C)C3)CC2)nn1` (stereo not given), the z-score was -0.56 (inactive).
With `Cc1nsc(NC(=O)NCc2ccccc2OC(F)(F)F)n1` the z-score was 0.2 (inactive).
In the case of `CC(C)(C)CN1CCN(CC2CC2)C(CCO)C1` (stereo not given), the z-score is reported as 0.35 (inactive).
In the case of `NC1CCN(C2CCN(c3cccc(-c4ccccc4)c3)CC2)CC1`, the z-score is reported as -1.03 (inactive).
In the case of `CCCC[C@@H]1C[C@@H]1C(=O)N1CCC(n2cc(CC(C)C)nn2)CC1`, the z-score is reported as -0.07 (inactive).
In the case of `CC1(C)CCN(C(=O)c2cc(-c3cnc(C4CC4)nc3)nc3cc(F)ccc23)C1`, the z-score is reported as -0.56 (inactive).
In the case of `Cc1ccc(CC(=O)Nc2ccnn2C2CCCCC2)cc1F`, the z-score is reported as 0.325 (inactive).
With `CC(C)c1ncc(-c2cc(C(=O)N3CCC(C)(C)C3)c3ccccc3n2)cn1` the z-score was 2.19 (active).
With `CNCc1cn(C2CCN(CCC(C)CCCC(C)(C)O)CC2)nn1` (stereo not given) the z-score was -0.56 (inactive).
For `COC(=O)c1ccc(C(=O)N2CCNC(=O)C2Cc2ccccc2)cc1` (stereo not given), the z-score was -0.49 (inactive).
For `Cc1ccn2cc(C(=O)N(CC(C)C)CC(C)C)nc2c1`, the z-score was -0.515 (inactive).
For `Cc1c(C(=O)N2CCSCC2)c(-c2ccccc2)nn1-c1ccccc1`, the z-score was 1.96 (inactive).
In the case of `Cc1csc2c(=O)n(Cc3ccc(Cl)s3)cnc12`, the z-score is reported as -0.505 (inactive).
With `Cc1cc(CN2CCOC(CN)C2)ccc1OC1(C(=O)O)CCSCC1` (stereo not given) the z-score was -0.415 (inactive).
In the case of `C=C1C2(C(=O)N3CCCC(C(=O)N4CCOCC4)C3)CCC(C2)C1(C)C` (stereo not given), the z-score is reported as -0.555 (inactive).
In the case of `CCCC(CCC)C(=O)N1CCC(n2cc(C(C)O)nn2)CC1` (stereo not given), the z-score is reported as -0.47 (inactive).
In the case of `CCCC[C@@H](N)C(=O)N1CCC(n2cc(CCCO)nn2)CC1`, the z-score is reported as -0.47 (inactive).
With `Cc1cc(N2CCCN(C(=O)Nc3nncs3)CC2)ccn1` the z-score was -0.265 (inactive).
In the case of `COc1ccc(C(=O)N2CCN(C(=O)c3cc(C)c(C)cc3C)CC2)cc1`, the z-score is reported as 0.125 (inactive).
In the case of `O=C(Nc1cccc(N2CCCC2=O)c1)c1cc(C(F)(F)F)ccc1Cl`, the z-score is reported as -0.405 (inactive).
In the case of `Cc1ccccc1C1CCCN(C(=O)CCC(C)C)C1` (stereo not given), the z-score is reported as -0.255 (inactive).
For `O=c1c2cccc(C(F)(F)F)c2ncn1Cc1ccc(Cl)s1`, the z-score was -0.515 (inactive).
In the case of `Cn1ccnc1C(=O)c1cccc(-c2ccccc2Cl)c1`, the z-score is reported as -0.515 (inactive).
In the case of `Cc1nnc2ccc3nnc(-c4cc(Cl)ccc4OC(C)C)n3n12`, the z-score is reported as -0.5 (inactive).
With `C=C1C2(C(=O)N3CCCC(COC)C3)CCC(C2)C1(C)C` (stereo not given) the z-score was -0.525 (inactive).
With `Cc1nc(CN(C)C2CCN(c3ccc(-n4cccn4)cc3)CC2)cs1` the z-score was 0.655 (inactive).
With `CCCCCNC(=O)N1CCC2(CC1)Nc1ccccc1N(CC)C2=O` the z-score was -0.065 (inactive).
With `CCOC(=O)c1ccc(N2CCC(c3ccc(F)cc3)C2)nc1` (stereo not given) the z-score was 0.975 (inactive).
For `CC(C)(C)c1cn(C2CCN(C(=O)CC3CCCCCC3)CC2)nn1`, the z-score was -0.225 (inactive).
In the case of `C=C1C2(C(=O)N3CCC(c4ccc(F)cc4)C3)CCC(C2)C1(C)C` (stereo not given), the z-score is reported as 0.91 (inactive).
With `CCc1noc(CN(C(=O)c2ccccc2-n2cccn2)C(C)C)n1` the z-score was -0.655 (inactive).
In the case of `Cc1ccc(C)c(-c2c(C)sc3ncn(C4CCN(C)C4=O)c(=O)c23)c1` (stereo not given), the z-score is reported as 0.12 (inactive).
With `c1cnn(-c2ccc(N3CCC(N4CCC4)CC3)cc2)c1` the z-score was -0.48 (inactive).
With `Cc1ccc2c(C(=O)N3CCCC3)cc(-c3cnn(C(C)C)c3)nc2c1` the z-score was -0.36 (inactive).
